Most compounds without a hit are left out; they make up all but 3.5% or so of the library.
Kir21 inh: inhibitors of mouse Kir2.1 inward-rectifier potassium channel; HEK293-Kir2.1, FluxOR thallium flux fluorescence; hits give low values; P35561; 310,000 tested, 0.85% active; B-score at 10 µM;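 active means fluorescence ratio B-score at or below minus 3 SD of library scores, with starting-brightness B-score within 2 SD, cut at about -4.2 in these data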;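 further: channel flux triggered by added potassium and thallium sulfate stimulus; B-score of peak minus minimum fluorescence over baseline after thallium stimulus; more negative B-score means stronger Kir2.1 block with less thallium influx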
KCNK3 inh: human KCNK3 channel inhibition, primary screen; O14649; CHO-KCNK3 thallium flux, FluxOR fluorescence; hits give low values; B-score at 10 µM; 340,000 tested, 0.84% active;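 active means B-score under library mean minus 4 SD, starting fluorescence ratio at most library mean plus 5 SD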;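 further: more negative B-score means stronger inhibition of thallium flux through KCNK3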
ANO1 block: mouse TMEM16A channel inhibition, primary screen. Q8BHY3. HEK293 TMEM16A/YFP iodide influx fluorescence, ionomycin. normalized B-score (activity score, 25-100; higher = stronger inhibition) at 10 µM. 310,000 tested, 1.2% active;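 active means ratio plate-corrected score three or more library SD toward inhibition, starting fluorescence score within five deviations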;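 further: score derived from kinetic fluorescence span divided by baseline fluorescence per well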
Target sequence (Q8BHY3 whole entry, looked up): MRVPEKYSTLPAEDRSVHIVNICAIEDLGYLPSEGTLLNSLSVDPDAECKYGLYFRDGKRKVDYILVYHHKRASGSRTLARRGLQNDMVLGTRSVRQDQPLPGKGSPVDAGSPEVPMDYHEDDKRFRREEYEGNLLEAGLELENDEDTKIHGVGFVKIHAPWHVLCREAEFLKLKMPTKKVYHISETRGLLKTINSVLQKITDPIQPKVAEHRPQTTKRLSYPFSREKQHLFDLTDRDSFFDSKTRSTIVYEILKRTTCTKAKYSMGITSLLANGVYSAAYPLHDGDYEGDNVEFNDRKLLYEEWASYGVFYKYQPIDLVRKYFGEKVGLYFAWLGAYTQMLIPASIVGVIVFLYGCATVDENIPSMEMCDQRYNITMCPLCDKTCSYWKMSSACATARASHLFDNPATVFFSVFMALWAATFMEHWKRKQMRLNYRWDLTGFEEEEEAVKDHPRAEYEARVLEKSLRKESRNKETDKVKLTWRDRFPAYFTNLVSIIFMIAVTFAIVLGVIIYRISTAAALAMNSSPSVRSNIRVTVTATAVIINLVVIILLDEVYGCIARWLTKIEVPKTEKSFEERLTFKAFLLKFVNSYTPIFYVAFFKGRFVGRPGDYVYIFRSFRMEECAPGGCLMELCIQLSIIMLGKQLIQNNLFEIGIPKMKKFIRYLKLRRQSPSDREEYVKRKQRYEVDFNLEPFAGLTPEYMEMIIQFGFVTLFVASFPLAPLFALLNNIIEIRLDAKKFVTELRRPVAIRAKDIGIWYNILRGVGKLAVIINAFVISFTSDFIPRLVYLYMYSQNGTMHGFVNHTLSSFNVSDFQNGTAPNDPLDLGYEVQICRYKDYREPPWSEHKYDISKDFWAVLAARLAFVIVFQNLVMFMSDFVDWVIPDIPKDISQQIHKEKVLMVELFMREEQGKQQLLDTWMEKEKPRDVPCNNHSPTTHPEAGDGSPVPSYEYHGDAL
ANO1 activ: mouse TMEM16A channel activation, primary screen; 340,000 tested, 0.3% active; HEK293 TMEM16A/YFP-H148Q/I152L, iodide quench fluorescence; hits give low values; B-score at 10 µM; Q8BHY3;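 active means fluorescence-ratio B-score plate-corrected deviation score at least 3 library SD below zero, with starting fluorescence score within 5 deviations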;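 further: channel opened by trigger with iodide after compound preincubation; score built on the fluorescence ratio of max minus min over baseline; more negative score means more quench and so TMEM16A activation or potentiation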
KCNK9 inh: human KCNK9 channel inhibition; B-score at 10 µM; 310,000 tested, 1.2% active; HEK293 KCNK9, FluxOR thallium flux fluorescence; hits give low values; Q9NPC2;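 active means ratio B-score over 3 SD below the library mean, with starting fluorescence within 5 SD of its mean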;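 further: negative B-score means less thallium flux so channel inhibition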
* marks the source's active call; other numbers are inactive results; i = inactive; nt = not tested or not shown.

SMILES	Kir21 inh	KCNK3 inh	ANO1 block	ANO1 activ	KCNK9 inh
O=C1C=CC(=O)C(C2=C3C(=O)N(CCc4ccccc4)CC(=O)N3CCC2)=C1	-7*	nt	i	nt	i
CCCN(C(=O)CCNC(=O)Cn1cnc2ccccc2c1=O)c1cccc(Cl)c1	-0.97	i	i	i	i
O=C1CSC(c2ccccn2)N1c1ccc(Cl)c(Cl)c1 (configuration not stated)	0.12	i	i	i	-7.6*
CC1=Nc2ccccc2/C1=C/c1nc(-c2ccc(C)s2)oc1O	0.53	i	i	i	i
COc1ccccc1CNCc1ccc(C)cc1	-1.7	i	i	i	i
COC(=O)c1cc(S(=O)(=O)NCCc2ccc(Cl)cc2)c[nH]1	2.4	i	i	i	i
S=C(Nc1cccc(Cl)c1)Nc1ccccc1Oc1ccccc1	-1.4	i	100*	i	i
CS(=O)(=O)c1sc(C#N)c2c1C(=O)CC(c1ccccc1)C2 (configuration not stated)	-5.9	i	i	-11*	i
O=C(c1ccccc1)c1ccc(C(=O)N2CCOCC2)cc1	1.2	i	i	i	i
COc1cc(O)c(C(=O)O)c(CCc2ccccc2)c1	nt	i	nt	nt	nt
Cc1cccc(OCc2nnc(SCC(=O)N3c4ccccc4CCc4ccccc43)o2)c1	-0.92	i	i	i	i
OC(CNCc1cccc(Br)c1)c1ccccc1 (configuration not stated)	-4.3*	i	i	i	i
CCCNC(=O)N1CCCC(C(=O)c2cccc(Cl)c2)C1 (configuration not stated)	0.61	i	i	i	i
CCCOC(=O)c1ccc(NC(=O)c2ccccc2OC)cc1	2.5	i	i	i	-7.5*
COc1ccc(C(=O)N/N=C/c2c[nH]c3ccccc23)cc1	0.11	i	i	i	i
CC(C)C(=O)Nc1ccc(N2CCCC2)c(Cl)c1	-0.85	i	i	i	i
Cc1c(C)c2ccc(OCC(=O)Nc3ccccn3)cc2oc1=O	1.9	i	i	i	i
Cc1ccc(S(=O)(=O)N2CCN(C(C(=O)Nc3ccc(F)cc3)c3ccccc3)CC2)cc1 (configuration not stated)	1.4	i	i	i	i
COc1ccccc1/C=C/C(=O)N1CCN(S(=O)(=O)c2cc(C)ccc2C)CC1	nt	-8.8*	nt	i	nt
CC(C)(C)OC(=O)NCCc1nnc(SCC(N)=O)o1	1.1	i	i	i	i
CN1CCN(C(=O)NC2CCCCC2)CC1	1.3	i	i	i	i
COC(=O)c1ccc(C(=O)N2CCCC(Nc3ccc(C(C)C)cc3)C2)cc1 (configuration not stated)	-1.7	i	i	i	i
CN(C)CCCSc1nc(-c2ccccc2)nc2c1CCC2	-9.7*	i	i	i	i
S=C(Nc1ccc(Oc2ccccc2)cc1)NC1CCCC1	-1.4	i	i	i	i
COc1ccc(F)cc1COc1nc(C)nc2ccccc12	0.06	i	i	i	i
SMILES	Kir21 inh	KCNK3 inh	ANO1 block	ANO1 activ	KCNK9 inh
Cn1c(NCc2ccc(Cl)cc2)nc2ccccc21	-9.6*	i	i	i	i
COc1ccc(-c2cc(C)no2)cc1S(=O)(=O)Nc1ccccc1	0.37	i	i	i	i
Cc1ncc2c(n1)NC(=O)NC2	nt	i	nt	i	nt
CN1CCCN(C(=O)c2cc(-c3ccc(Cl)c(Cl)c3Cl)nc3ccccc23)CC1	-4.8*	i	i	i	i
COc1ccc(C)cc1Nc1n[n+](-c2ccccc2)c(-c2ccc(N(C)C)cc2)s1	-1.1	i	i	i	-7.2*
O=C(CSc1nnc(-c2ccncc2)n1Cc1ccco1)Nc1ccccc1F	-1.6	i	i	i	-6.9*
C#CCNC(=O)C1=C[C@@H](C2CC2)C[C@@H](OCc2ccc(CO)cc2)O1	-6.5*	i	i	i	i
